Measurements as given in PubChem BioAssay AID504441 (Broad Institute, 2011).
The whole screen tested about 310,000 compounds, of which about 1,300 (0.42%) were called active. Rule as the data show it: active = inhibition above about 50%; inactive = the rest. What follows is part of a selection rich in actives, with near analogues and random picks from the rest.

Target: Dual specificity tyrosine-phosphorylation-regulated kinase 1A (Rattus norvegicus) (UniProt Q63470)
Test: inhibition of Dyrk1A kinase activity – biochemical, single point, plate reader, primary screen (AID 504441);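 also: plate controls were vehicle with enzyme for no effect and no enzyme for full effect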
Conditions: ADP-Glo luminescence, NFATc1 peptide, at 12.5 µM, hits give high values

inhibition, inactive:
CC(C)c1cc(N=O)cc(C(C)C)c1O 7.15%
O=[N+]([O-])c1ccccc1/C=N/n1c(COc2ccccc2)n[nH]c1=S -1.54%
O=C(NCC1(N2CCCCC2)CCCCC1)c1cccc(S(=O)(=O)Nc2ccccc2Cl)c1 -5.86%
NC(=O)C1(Nc2ccccc2Cl)CCCC1 -0.756%
Cc1[nH]c2ccccc2c1CCN(Cc1cccs1)C(=S)NC(C)(C)C -4.25%
CCOC(=O)[C@H]1[C@H]2COc3ccc(Br)cc3[C@@H]2N2C(=O)CN(C)C(=O)[C@@]12C -7.39%
CCc1ccc(/C=C2\SC(N3CCOCC3)=NC2=O)cc1 2.74%
O=C(NCc1ccco1)c1sc2cccc(F)c2c1Cl 1.99%
NC(=O)C1CCN(C(=O)c2cc(S(=O)(=O)N3CCN(c4ccccc4)CC3)ccc2Cl)CC1 8.45%
CC(=O)OC1CCC2C3CCC4=C(CC(F)C(=O)C4)C3CCC12C (stereo not given) -2.02%
CN(C(=O)c1cccc(NC(=O)Cc2ccc(NC(=O)C3CCCN(C(=O)C4CCCC4)C3)cc2)c1)C1CCC1 (stereo not given) 2.93%
O=C1NCC(Nc2ccccc2)C(=O)N1 (stereo not given) -0.332%
O=C1C2C3C=CC(C3)C2C(=O)N1c1ncc([N+](=O)[O-])s1 (stereo not given) -1.64%
CCCN(CC(=O)Nc1ccccc1C)C(=O)c1ccc(OCC(=O)N2CCOCC2)c(OCC)c1 -7.61%
Cc1nc2ccccc2nc1N/N=C/c1ccc(O)cc1O 9.74%
CCOC(=O)COc1cc(O)c2c(=O)cc(-c3ccccc3)oc2c1 -1.6%
COc1ccc(N=C2C=CC(=O)O2)cc1 7.98%
COc1ccc2oc(C)c(NC(C)=O)c2c1 1.53%
CCCCNC(=O)C(C)N(CCN(C)C)C(=O)CCCN1C(=O)NC(c2ccc(Cl)cc2)C(C(=O)OCc2ccccc2)=C1C (stereo not given) 5.26%
COc1ccc(NC(=O)CCN2C(=O)/C(=C/c3ccc4c(c3)OCO4)SC2=S)cc1 -2.32%

inhibition, active:
CCc1cc2c(NC3CCCC3)ncnc2s1 53.2%
CCN1C(=NCCc2cccnc2)N[C@@H](c2ccccc2)C(C(=O)OC)=C1C 53.7%
COc1ccc2oc(N)c(C=O)c(=O)c2c1 59.5%
CCn1c(NC(=O)c2ccccc2)c(-c2cccs2)c(=O)c2ccccc21 65.9%
O=C1CSC(=S)N1/N=C/c1ccc(O)c([N+](=O)[O-])c1 90.8%
